Shown is part of a subset that was picked to be rich in hits.
KDM5B inhibitor: Primary screen for KDM5B Histone Demethylases FDH-coupled qHTS | Lysine-specific demethylase 5B (Homo sapiens), Q9UGL1 | KDM5B demethylase, FDH-coupled NADH fluorescence (FDH is formaldehyde dehydrogenase) | Potency, µM (doses to about 57.7 µM), actives largely listed as inhibitors | hit rate 2.6% among 220,000; active = well fitted inhibition curve with a large enough effect; note: 0% is about no effect; nearly all actives have a fitted effect of over 70% in size
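KDM5BΔAP (200 nM final) in 50 mM HEPES pH 7.5, 0.01% Tween-20 was preincubated 10 min at RT with compound over a concentration range. Substrate mix (H3K4me3 12.5 µM, α-KG 25 µM, Fe²⁺, ascorbate, NAD⁺, FDH) was added, and NADH fluorescence change over 30 min gave dose-response curves.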
Numbers without * were called inactive. Potency is the fitted concentration of half-maximal effect.

How did COc1cccc(NC(=O)c2nn(-c3cccc(OC)c3)c(=O)c3ccccc23)c1 do in these assays?
KDM5B inhibitor: inactive

What do the screens show for `O=C(NC1CC(c2cc(NCCO)ncn2)C1)c1cc2ccccc2[nH]1` (centres undefined)?
KDM5B inhibitor: 28µM*

What do the screens show for `CCc1ccc2oc(C(=O)Nc3cccc4cccnc34)c(C)c2c1`?
KDM5B inhibitor: inactive

Results for O=C(CCC1CCCC1)N1CCC(c2nc(C3CCOCC3)no2)C1 (centres undefined) ?
KDM5B inhibitor: inactive

Results for Nc1cccc(C(=O)NCC2CCN(Cc3cc(F)cc(F)c3)C2)c1 (centres undefined) ?
KDM5B inhibitor: 28µM*

What do the screens show for `CCCOC(=O)c1ccc(OC(=O)CCCOc2ccc(Cl)cc2Cl)cc1`?
KDM5B inhibitor: inactive

How did CC1Oc2ccc(NC(=O)c3cccs3)cc2CN(Cc2ccc(F)cc2)C1=O (centres undefined) do in these assays?
KDM5B inhibitor: inactive

Results for CNC(=O)C1(N2CCC[C@H]2C(=O)N2CCOCC2)CCCCC1 ?
KDM5B inhibitor: inactive

How did CC(=O)N1CCc2cc(NC(C)C(=O)Nc3ccc(OC(F)F)cc3)ccc21 (centres undefined) do in these assays?
KDM5B inhibitor: inactive

How did CCc1nnsc1C(=O)NCC1(c2ccc(F)cc2)CCCC1 do in these assays?
KDM5B inhibitor: inactive

Results for COc1cccc(C2Cn3nnc(-c4nc(-c5cccc(Cl)c5)no4)c3CO2)c1 (centres undefined) ?
KDM5B inhibitor: inactive

How did Cc1cccc(SCc2nc3c(c(=O)[nH]c(=O)n3C)n2C)c1 do in these assays?
KDM5B inhibitor: inactive

Results for Cc1cc(C)n2nc(C(=O)NCC3COc4ccccc4C3)cc2n1 (centres undefined) ?
KDM5B inhibitor: 22µM*

How did CCOC(=O)CCn1nc(C)c2c(C)n(-c3ccccc3)nc2c1=O do in these assays?
KDM5B inhibitor: inactive

How did COc1cccc(NC(=O)C2CCN(c3ccc4nnc(C(C)C)n4n3)CC2)c1 do in these assays?
KDM5B inhibitor: inactive

Results for Clc1c2ccccc2c(/C=N/N2CCCCC2)c2ccccc12 ?
KDM5B inhibitor: inactive

What do the screens show for `COc1cc(OC)cc(-c2onc(C)c2C(=O)NCc2ccccc2C)c1`?
KDM5B inhibitor: inactive

Results for COc1ccc(-c2noc(-c3nc(-c4cccnc4)no3)n2)cc1OC ?
KDM5B inhibitor: inactive

How did Clc1cccc(CN2CC(CNc3cccnc3)C3(C2)CN(c2ccccc2)C3)c1 (centres undefined) do in these assays?
KDM5B inhibitor: 32µM*

What do the screens show for `C[C@@H]1CN(C(=O)c2ccnc(-c3nnc4ccc(Nc5ccccc5)nn34)c2)C[C@H](C)O1`?
KDM5B inhibitor: inactive

Results for COc1ccc(CNC(=O)c2cccc(OC)c2)cc1 ?
KDM5B inhibitor: inactive

What do the screens show for `CCc1nc(C)ccc1OCC(=O)N1CCCn2nc(C(C)O)cc2C1` (centres undefined)?
KDM5B inhibitor: inactive

How did Cc1ccc(F)cc1Nc1ncnc(N)c1[N+](=O)[O-] do in these assays?
KDM5B inhibitor: inactive

How did COc1cc(C)ccc1OC(=O)C(C)Oc1ccc(Br)cc1 (centres undefined) do in these assays?
KDM5B inhibitor: inactive

Results for COCCNC(=O)c1ccc(OC2CCN(CCc3ccccc3)CC2)c(Cl)c1 ?
KDM5B inhibitor: inactive

What do the screens show for `COc1cccc(C(=O)N(C)CCCNC(=O)c2nc3ccccc3c(=O)[nH]2)c1`?
KDM5B inhibitor: inactive

How did COC(=O)[C@@H]1Cc2ncn(Cc3ccc(Cl)cc3)c2CN1Cc1cccs1 do in these assays?
KDM5B inhibitor: 28µM*

Results for COc1cc(=O)n2c(c1C(=O)Nc1cccc(F)c1)CCCC2 ?
KDM5B inhibitor: inactive

Results for CCN(CC)C(=O)CC1COc2ccc(C(=O)NCCOC)cc2N1C (centres undefined) ?
KDM5B inhibitor: 28µM*

How did CCOc1cc(=O)n2c(c1C(=O)NCc1ccccc1F)CCCCC2 do in these assays?
KDM5B inhibitor: inactive

What do the screens show for `Nc1ncnc2sc3c(c12)CCN(C(=O)c1ccccc1)C3`?
KDM5B inhibitor: inactive

What do the screens show for `CCCCCn1c(SCc2ccccc2Cl)nc2c1c(=O)[nH]c(=O)n2C`?
KDM5B inhibitor: inactive

Results for Cc1cc(C)n(CCCN(C)C(=O)C2CC3(CCNCC3)CN2)n1 (centres undefined) ?
KDM5B inhibitor: inactive

What do the screens show for `COc1cccc(CN2Cc3cc(NC(=O)c4ccc([N+](=O)[O-])cc4)ccc3OCC2=O)c1OC`?
KDM5B inhibitor: inactive

Results for CCc1ncc(-c2c(-c3ccccc3)ncn2CCNc2cccnc2)cn1 ?
KDM5B inhibitor: inactive

How did CC1CCN(CCCNC(=O)c2ccccc2C(F)(F)F)CC1 do in these assays?
KDM5B inhibitor: inactive

How did COC1CCOC2(CCNCC2)C1 (centres undefined) do in these assays?
KDM5B inhibitor: inactive

What do the screens show for `CN(C)C[C@@H]1CN(c2ccncn2)C[C@H]1NC(=O)c1ccc(Cl)cc1`?
KDM5B inhibitor: inactive

How did COCCOc1ccc(C(=O)N[C@@H]2CN(C(=O)Nc3ccccc3C(=O)OC)CCC[C@H]2O)cc1 do in these assays?
KDM5B inhibitor: inactive

How did COc1ccc(-c2ccc3nnc(CNC(=O)C(C)Oc4ccccc4)n3n2)cc1 (centres undefined) do in these assays?
KDM5B inhibitor: 32µM*

How did CCOC(=O)C(C(=O)OCC)C(C(=O)OCC)(C(=O)OCC)C(C(=O)OCC)C(=O)OCC do in these assays?
KDM5B inhibitor: inactive

How did COc1ccc(-c2noc(C(=O)O)c2[C@@H](C)NC(=O)c2ccccc2)cc1 do in these assays?
KDM5B inhibitor: inactive

What do the screens show for `CC1(C(=O)NCC2CCCO2)CCc2cnc(NCc3ccccc3)nc21` (centres undefined)?
KDM5B inhibitor: 40µM*

How did O=C(NCc1ccccc1OC(F)F)c1ccccc1-n1cnnn1 do in these assays?
KDM5B inhibitor: inactive

Results for CCC(=O)N1CCc2c(sc3ncnc(NCCc4ccccc4)c23)C1 ?
KDM5B inhibitor: inactive

What do the screens show for `O=C1c2cc(N3CCOCC3)nc(-c3cccc(CO)c3)c2CN1c1ccccc1`?
KDM5B inhibitor: 35µM*

Results for CCCc1c(C(=O)OCC)nnc2c(-c3ccc(F)cc3)c(C)nn12 ?
KDM5B inhibitor: inactive

How did CCN(CC)C(=S)SCC(=O)NC(=O)NC1CCCCC1 do in these assays?
KDM5B inhibitor: inactive

How did CCC(=O)NCc1csc(-c2cccs2)n1 do in these assays?
KDM5B inhibitor: inactive

Results for COc1ccc(-n2nc(C(=O)NCC(=O)Nc3cc(OC)c(OC)c(OC)c3)c3ccccc3c2=O)cc1Cl ?
KDM5B inhibitor: inactive

Results for CCN(Cc1cc2ccc(C)cc2[nH]c1=O)C(=O)c1ccccc1C ?
KDM5B inhibitor: inactive

How did O=C(NCc1ccccn1)c1cc(F)cc(F)c1 do in these assays?
KDM5B inhibitor: inactive

What do the screens show for `Cc1nc(C2CC2)ncc1C(=O)N1CCC2(CC1)NC(=O)CC2C(=O)O` (centres undefined)?
KDM5B inhibitor: inactive

How did Cc1noc(C)c1C(=O)NC1CC(=O)N(Cc2cccc(F)c2)C1 (centres undefined) do in these assays?
KDM5B inhibitor: inactive

Results for CC1(C(=O)NCc2cccnc2)CCCc2cnc(Nc3ccccc3)nc21 (centres undefined) ?
KDM5B inhibitor: inactive

Results for Cc1cc(C)cc(C(=O)N2CCCC3(C2)NC(=O)N(Cc2ccccc2)C3=O)c1 (centres undefined) ?
KDM5B inhibitor: inactive

What do the screens show for `FC(F)(F)Oc1cccc(CN2CCC[C@H]2c2nc(-c3ccc(N4CCOCC4)nc3)no2)c1`?
KDM5B inhibitor: 28µM*

How did CC(=O)Oc1ccccc1C(=O)Nc1ccc2c(c1)CN(Cc1ccc(Cl)cc1)C(=O)C(C)O2 (centres undefined) do in these assays?
KDM5B inhibitor: 35µM*

Results for O=C(Nc1cccc(F)c1)c1nnc(CSCC(=O)N2CCOCC2)s1 ?
KDM5B inhibitor: inactive

Screening results as filed in PubChem BioAssay.
